Experimental findings from ChEMBL document CHEMBL4513216, “Probing the Open Global Health Chemical Diversity Library for Multistage-Active Starting Points for Next-Generation Antimalarials” (ACS Infect Dis, 2020) are described below.

Hit rate of the full screen: of about 68,000 compounds, about 2,700 (4%) showed an effect of 50% or more. What follows is part of a selection rich in strong results, with near analogues and random picks from the rest.

The subject of this assay is Plasmodium berghei. The assay is described as follows: Screen against P. berghei liver stage (PbLuc), transformed with Luciferase, at 2uM. Conditions: tested at 2 uM. It counts as functional, HepG2.
With `Cc1ccc(N2CCOC(C)(C(=O)N(C)C)C2)nn1` (stereo unspecified), the INHIBITION stood at 39.07%.

On to `CCOc1ccccc1CC(=O)N1C[C@@H](C(=O)O)[C@H](c2ccncc2)C1`, for which the INHIBITION is -36.68%.

In the case of `CCCc1noc(CCC(=O)N2CCCC2c2ccncc2)n1` (stereo unspecified), the INHIBITION is listed as -33.92%.

As to `Fc1cnc(N2CCCC3(CCN(Cc4cccs4)C3)C2)nc1` (stereo unspecified), the INHIBITION is given as 31.25%.

Regarding `COC(=O)N1CC[C@@]2(C1)[C@H](OC)CN(c1ccccc1)S2(=O)=O`, the INHIBITION was 22.01%.

With `O=C1NCCCCC1NC(=O)N1CCCc2cc(F)ccc21` (stereo unspecified), the INHIBITION came to -30.43%.

On to `NC(=O)c1cc(C2CCCN(C(=O)CCc3ccccn3)C2)n[nH]1` (stereo unspecified), for which the INHIBITION is reported as -0.71%.

As to `CCc1ncc(C(=O)N2CCN(c3cnn(C)c(=O)c3)CC2)cn1`, the INHIBITION worked out at 24.36%.

With `COCC1CCN(c2ccnc3ccsc23)C1` (stereo unspecified), the INHIBITION is on record as 15.84%.

`CSC1(CNC(=O)N(C)Cc2sccc2C)CCOCC1`: the INHIBITION turned out to be 57.16%.

Turning to `CCN(Cc1cccc(C(N)=O)c1)c1ccccc1`, the INHIBITION is recorded as 36.74%.

Regarding `COc1c[nH]c(C(=O)Nc2nc(C(C)(C)C)cs2)cc1=O`, the INHIBITION was 34.71%.

Consider `CCc1ccc2c(c1)C(CCNC(=O)CCc1ccsc1)C(=O)N2` (stereo unspecified), for which the INHIBITION was found to be 57.16%.

For the compound `O=C1C(Nc2nccn3cnnc23)CCN1c1cccc(Cl)c1` (stereo unspecified), the INHIBITION is recorded as 34.89%.

Turning to `O=C(c1ccc(-n2cnnc2)cc1Cl)N1CCCC(O)(CO)CC1` (stereo unspecified), the INHIBITION was found to be 58.57%.

Consider `CCCN1CCC(CC(=O)N2CCC(C(O)c3nccn3C)CC2)CC1` (stereo unspecified), for which the INHIBITION is 51.19%.

On to `O=C(Nc1nnn[nH]1)c1ccc(I)c(F)c1`, for which the INHIBITION is reported as 15.2%.

As for `NC(=O)NC(=O)CCSCc1coc(-c2cccc(Cl)c2)n1`, the INHIBITION is reported as 16.25%.

`O=C(N1CCCC1)N1C[C@@H]2CCNC[C@@H]21`: the INHIBITION worked out at 32.05%.

As to `Cn1c(C2CC2)nc2c1CCN(CCOc1ccc(C#N)cc1)C2`, the INHIBITION came to 55.52%.

Consider `CC(NCC(=O)Nc1ccc(N2CCCCCC2)cc1)c1cccs1` (stereo unspecified), for which the INHIBITION is given as 23.68%.

In the case of `FC(F)(F)CCc1ncnn1-c1ccc2c(c1)OCO2`, the INHIBITION is 11.9%.

Turning to `CCn1cc(NC(=O)CN2CCC(Oc3ccccc3C)CC2)c(C)n1`, the INHIBITION was 45.49%.

Regarding `COc1cc(COCC2CCN(Cc3ccccn3)CC2)cc(OC)c1`, the INHIBITION is on record as 5.98%.

Turning to `CCCNC(=O)NCc1cccnc1OC`, the INHIBITION is 56.12%.

As for `Cc1nc(CNc2nc3c(s2)c(C)nn3C)cs1`, the INHIBITION is recorded as 38.49%.

As to `Cc1ncsc1CN1C[C@@H]2COC[C@]2(C(=O)NCc2ccccn2)C1`, the INHIBITION amounted to -0.27%.

With `CCn1ccc(NS(=O)(=O)c2cccc(COC)c2)n1`, the INHIBITION is -85.71%.

For the compound `CCNC(=O)NC1CCN(c2ccc(S(=O)(=O)CC)cc2)CC1`, the INHIBITION turned out to be -6.38%.

Consider `Cn1nccc1C(=O)N1CCC(c2ncc(Cl)cc2S(C)(=O)=O)CC1`, for which the INHIBITION is recorded as 76.78%.

Turning to `O=C(c1cnccn1)N1CCN2C[C@H](OCc3ccccc3F)C[C@H]2C1`, the INHIBITION is on record as -6.88%.

Regarding `CCc1cnc(CN(C(C)=O)C2CCN(CCc3ccccn3)C2)o1` (stereo unspecified), the INHIBITION was 35.65%.

Take `COCC(=O)N1C[C@H]2CN(Cc3csc(C)n3)C(=O)[C@H]2C1`: the INHIBITION is recorded as -6.13%.

On to `CCOC(=O)c1cnn(-c2cc(Oc3cccc(C)c3)ncn2)c1N`, for which the INHIBITION is -58.53%.

`Cc1csc(CN(C)C(=O)Nc2cc(F)cc(N3CCCC3)c2)n1`: the INHIBITION is on record as 0.12%.

On to `Cn1cc(N2C[C@@H]3CN(CC4CCOCC4)C[C@@H]3C2=O)cn1`, for which the INHIBITION is given as -1.69%.

On to `CN1CCC2(COCc3cnc(N4CCOCC4)nc32)C1` (stereo unspecified), for which the INHIBITION is recorded as 18.97%.

For the compound `CN1CC(=O)c2sc(NCCc3ccccc3)nc2C1`, the INHIBITION is listed as -24.17%.

Turning to `Cc1cc(CN(C)C(C(=O)O)c2cccc(C(F)(F)F)c2)on1` (stereo unspecified), the INHIBITION is -53%.

In the case of `CC(C)(CNc1ccccc1S(=O)(=O)C(F)F)N1CCOCC1`, the INHIBITION is reported as -64.31%.

Turning to `CCc1cc(NCc2cccnc2N2CCCCC2)n2ncnc2n1`, the INHIBITION was found to be 64.9%.

As for `NC(=O)C1CN(C(=O)C2(c3ccc(F)cc3F)CCCC2)CCO1` (stereo unspecified), the INHIBITION is on record as 56.49%.

On to `Nc1nccnc1C1CN(C(=O)c2ccc3c(c2)OCO3)CCO1` (stereo unspecified), for which the INHIBITION is listed as 50.32%.

Consider `O=C(c1cnnn1-c1ccccc1)N1CCCC(c2ccn[nH]2)C1` (stereo unspecified), for which the INHIBITION was -44.17%.

In the case of `CS(=O)(=O)NCCNC(=O)NC1(c2ccc(F)cc2)CCCC1`, the INHIBITION was 52.3%.

Consider `Cn1ccc(C(=O)NC2CCC23CCN(C(=O)c2ccncc2)CC3)c1` (stereo unspecified), for which the INHIBITION came to -33.11%.

As for `CC(Nc1cccc2c1OCCO2)C(=O)Nc1cccc(C#N)c1` (stereo unspecified), the INHIBITION is on record as 17.64%.

As for `CC1CCCCN1CCNC(=O)c1ccn(-c2cccc(F)c2)n1` (stereo unspecified), the INHIBITION is 2.18%.

On to `O=C1NCCN1C1CCN(Cc2nc(-c3ccccc3)no2)CC1`, for which the INHIBITION amounted to 64.16%.

Consider `Cc1ccc(OCC2CCCN(C(=O)CN3CCOCC3)C2)cc1` (stereo unspecified), for which the INHIBITION is reported as 38.67%.

On to `CCn1nccc1S(=O)(=O)N1CCC2(CCCN(C(C)C)C2=O)C1` (stereo unspecified), for which the INHIBITION was determined as 17.2%.
